The text below walks through data of PubChem BioAssay (Tox21).

Unmarked numbers belong to inactive results. Records with an inconclusive call do not appear. Calls of active or inactive are those of the source. Unless noted, the call rests on the fitted dose curve; in most records, active means well fitted curve in the direction sought with a large enough effect in the repeat runs; inconclusive means weak or mixed curves; inactive means no such curve, though single readings can be large; an effect the other way counts as inactive or inconclusive.

Test [1] in a line: qHTS assay to identify small molecule agonists of the estrogen receptor alpha (ER-alpha) signaling pathway in the presence of an antagonist - cell viability counter screen (AID 1259386).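 Further: series mostly up to about 92 µM; cells exposed to compounds for 22 h at 37 °C before the viability read; nearly all actives have a fitted effect of over 30% in size.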 The procedure, abridged:
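Cytotoxicity was measured in parallel with the ERE-luciferase agonist screen, in the same wells. The cells were VM7Luc4E2, which endogenously express ER-alpha, and treatment was with compounds plus 10.0nM ICI-182,780 for 22hr.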
In general terms: Quantitative high-throughput screening tests each substance at several concentrations.

The target of test [2] is Progesterone receptor (Homo sapiens) (UniProt P06401). The test can be described thus: qHTS assay to identify small molecule agonists of the progesterone receptor (PR) signaling pathway (AID 1346784; calls by dose curve; further: nearly all actives have a fitted effect of over 30% in size). The procedure, abridged: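 PR-UAS-bla HEK 293T cells (beta-lactamase reporter under UAS) in 2% charcoal-stripped FBS, dosed with 23 nL compound after 6 hr, incubated 16hr at 37C. LiveBLAzer B/G FRET substrate added, fluorescence read after 2 hours.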

Test [3] shares this target. The test can be described thus: qHTS assay to identify small molecule antagonists of the progesterone receptor (PR) signaling pathway (AID 1346795; active means well fitted inhibition curve with a large enough effect in the signal ratio in the repeat runs, not every such curve was filed as active; the % refers to the signal ratio; further: potency means the concentration at half of the fitted maximal effect). In a few lines: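 PR-UAS-bla HEK293T cells with beta-lactamase reporter under UAS control, in 2% charcoal-stripped FBS, treated with compounds plus 1 nM promegestone (R5020, final) for 16 hr at 37C. Read-out: FRET beta-lactamase substrate fluorescence after 2 hr at room temperature.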

The nature of test [4]: qHTS assay to identify small molecule agonists of the progesterone receptor (PR) signaling pathway - cell viability counter screen (AID 1346799; calls by dose curve; further: nearly all actives have a fitted effect of over 45% in size). The procedure, abridged:
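Counter screen in the PR-UAS-bla HEK293T wells (2% charcoal-stripped FBS, 16 h compound exposure at 37 C) after the bla read. CellTiter-Glo added, 30 min at room temperature, luminescence read as cell viability.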

Test [5] in a line: qHTS assay to identify small molecule antagonists of the TGF-beta/Smad signaling pathway - cell viability counter screen (AID 1346824). Further: nearly all actives have a fitted effect of over 50% in size. In a few lines: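 SBE-bla HEK 293T cells, incubated overnight, then compound plus 0.25 ng/mL TGF-beta1 (stock added) for 5 hr at 37 C. Viability was read in the same wells by CellTiter-Glo luminescence after 30 min at room temperature.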
Test [6] can be described thus: qHTS assay to identify small molecule agonists of the TGF-beta/Smad signaling pathway (AID 1346859; active means well fitted activation curve with a large enough effect in the signal ratio in the repeat runs, not every such curve was filed as active; the % refers to the signal ratio; further: series mostly up to about 77 µM). The procedure, abridged: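 SBE-bla HEK293T cells plated overnight, then compound exposure for 5 h at 37 C. Beta-lactamase reporter read with LiveBLAzer B/G FRET substrate after 2 h at room temperature, fluorescence at 405 nm excitation, 460/530 nm emission.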
For test [7], the target named is Thyrotropin-releasing hormone receptor (Homo sapiens) (UniProt P34981). In words: qHTS assay to identify small molecule antagonists of the thyrotropin-releasing hormone receptor (TRHR) signaling pathway (AID 1346877; active means well fitted inhibition curve with a large enough effect in the repeat runs, not every such curve was filed as active; further: series mostly up to about 51 µM). In a few lines:
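Antagonism is measured as suppression of the calcium response to 1 nM TRH in TRHR-HEK293 cells that have been dye-loaded for 2 h at 37 °C after overnight plating. Each compound is tested at 15 concentrations in triplicate.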

For test [8] the target is unchanged. In words: qHTS assay to identify small molecule agonists of the thyrotropin-releasing hormone receptor (TRHR) signaling pathway (AID 1346891; calls by dose curve; further: series mostly up to about 58 µM). In a few lines:
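HEK293 cells expressing TRHR plated 18 h at 37 C/5% CO2, calcium dye-loaded 2 h at 37 C, then compound added (agonist mode); kinetic calcium fluorescence read 3 min at 1 s intervals; 15 concentrations in triplicate.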

The nature of test [9]: Human pregnane X receptor (PXR) small molecule agonists, qHTS cell viability counter screen (AID 1346977). Further: nearly all actives have a fitted effect of over 50% in size. The procedure, abridged:
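PXR-Luc HepG2 cells (2,000/well, 5% charcoal-stripped FBS) preincubated 5 hr, then exposed to compounds 24 hr at 37 C. Viability read in the same wells by CellTiter-Fluor fluorescence, reagent added at 23 hr, 1 hr incubation.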

Test [10] can be described thus: Caspase-3/7 induction in HepG2 cells by small molecules, qHTS assay (AID 1346978). Further: nearly all actives have a fitted effect of over 15% in size. In a few lines:
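Wild-type HepG2 cells, 2,000/well, settled 5 hr at 37 C and 5% CO2, then compound-treated for 17 hr; caspase-3/7 activity read by luminescent Caspase-Glo 3/7 after 30 min at room temperature.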

The nature of test [11]: Caspase-3/7 induction in CHO-K1 cells by small molecules, qHTS cell viability counter screen (AID 1346979). Further: nearly all actives have a fitted effect of over 35% in size. In a few lines: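 Wild-type CHO-K1 cells (1,500/well) treated with compound after 5 h plating; after 16 h at 37C, viability read as CellTiter-Fluor fluorescence following 1 h reagent incubation, in the same wells as the caspase read.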
The nature of test [12]: Caspase-3/7 induction in CHO-K1 cells by small molecules, qHTS assay (AID 1346980). Further: nearly all actives have a fitted effect of over 15% in size. The procedure, abridged:
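Wild-type CHO-K1 cells exposed to compounds for 17hr at 37 C, 5% CO2. Caspase-3/7 activity then measured by Caspase-Glo 3/7 luminescence after 30min at room temperature.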

Test [13] concerns the target Nuclear receptor subfamily 1 group I member 2 (Homo sapiens) (UniProt O75469). The test can be described thus: Human pregnane X receptor (PXR) small molecule agonists, qHTS assay (AID 1346982). Further: nearly all actives have a fitted effect of over 35% in size. Further: potency means the concentration at half of the fitted maximal effect. The procedure, abridged: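 Cells: HepG2 stably carrying PXR-Luc. Medium held 5% charcoal-stripped FBS. Compounds in DMSO added after 5 hr plating, incubated 24 hr, then luminescence quantified with ONE-Glo.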

Test [14] has as its target Acetylcholinesterase (Homo sapiens) (UniProt P22303). The test can be described thus: Acetylcholinesterase (AChE) small molecule antagonists: colormetric cell-based qHTS assay (AID 1347395; calls by dose curve; further: nearly all actives have a fitted effect of over 30% in size; further: potency means the concentration at half of the fitted maximal effect). The procedure, abridged:
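SH-SY5Y cells attached overnight, exposed to compound 30 min at 37 C, then given DTNB/acetylthiocholine; after 90 min at 37 C, colorimetric thiocholine read gives cellular AChE activity.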

The nature of test [15]: qHTS assay to identify small molecule agonists of the TGF-beta/Smad signaling pathway - cell viability counter screen (AID 1346829). Further: top concentration of the series differs between compounds; nearly all actives have a fitted effect of over 45% in size. The procedure, abridged: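 After overnight seating at 37 C and 5% CO2, reporter cells got compounds for 5 hr and FRET substrate for 2 hr; cell viability then came from CellTiter-Glo luminescence.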
Test [16] in a line: qHTS assay to identify small molecule antagonists of the progesterone receptor (PR) signaling pathway - cell viability counter screen (AID 1346798). Further: series mostly up to about 92 µM; nearly all actives have a fitted effect of over 50% in size. The procedure, abridged: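 PR-UAS-bla HEK293T cells, 3,000/well in 2% charcoal-stripped FBS medium, dosed with compounds plus R5020 agonist and incubated 16 h at 37C. Viability then measured in the same wells by CellTiter-Glo luminescence after 30 min at RT.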

The nature of test [17]: Caspase-3/7 induction in HepG2 cells by small molecules, qHTS cell viability counter screen (AID 1346981). Further: series mostly up to about 92 µM; nearly all actives have a fitted effect of over 30% in size. The procedure, abridged:
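Cell viability is measured as a cytotoxicity counter screen alongside the Caspase-Glo 3/7 readout in identical wells. Wild-type HepG2 cells are treated with test compounds for 16 hr at 37 C before CellTiter-Fluor addition and a 1-hr incubation.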

Sequence of Acetylcholinesterase (Homo sapiens) (P22303 whole entry, looked up): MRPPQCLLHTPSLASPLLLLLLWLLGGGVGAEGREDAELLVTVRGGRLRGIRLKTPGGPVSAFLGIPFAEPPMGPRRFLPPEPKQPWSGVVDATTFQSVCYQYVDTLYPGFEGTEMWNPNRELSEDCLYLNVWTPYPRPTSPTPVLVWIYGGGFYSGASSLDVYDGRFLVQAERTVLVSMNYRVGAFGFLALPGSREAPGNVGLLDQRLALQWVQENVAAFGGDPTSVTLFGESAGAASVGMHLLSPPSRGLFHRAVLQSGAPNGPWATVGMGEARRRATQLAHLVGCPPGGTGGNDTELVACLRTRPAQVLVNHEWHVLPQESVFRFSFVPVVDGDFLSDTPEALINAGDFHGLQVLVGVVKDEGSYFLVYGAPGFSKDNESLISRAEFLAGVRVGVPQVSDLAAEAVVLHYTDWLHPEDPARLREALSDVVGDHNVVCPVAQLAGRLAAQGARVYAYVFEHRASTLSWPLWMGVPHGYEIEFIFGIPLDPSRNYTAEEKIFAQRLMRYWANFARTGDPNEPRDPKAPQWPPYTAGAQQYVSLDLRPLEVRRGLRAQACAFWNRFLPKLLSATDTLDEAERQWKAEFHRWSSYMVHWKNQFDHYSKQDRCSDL
Sequence of Thyrotropin-releasing hormone receptor (Homo sapiens) (P34981 whole entry, looked up): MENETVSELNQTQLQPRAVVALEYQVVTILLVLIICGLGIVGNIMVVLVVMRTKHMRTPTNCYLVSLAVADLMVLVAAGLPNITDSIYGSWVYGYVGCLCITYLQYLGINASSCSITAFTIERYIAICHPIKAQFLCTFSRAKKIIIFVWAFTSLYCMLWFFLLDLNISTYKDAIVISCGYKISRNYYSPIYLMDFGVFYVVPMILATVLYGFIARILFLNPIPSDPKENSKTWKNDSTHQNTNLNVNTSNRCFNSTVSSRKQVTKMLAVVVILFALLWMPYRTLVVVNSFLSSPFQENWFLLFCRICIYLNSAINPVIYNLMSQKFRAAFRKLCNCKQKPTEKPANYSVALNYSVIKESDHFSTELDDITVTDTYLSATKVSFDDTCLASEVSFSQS
Sequence of Progesterone receptor (Homo sapiens) (P06401 whole entry, looked up): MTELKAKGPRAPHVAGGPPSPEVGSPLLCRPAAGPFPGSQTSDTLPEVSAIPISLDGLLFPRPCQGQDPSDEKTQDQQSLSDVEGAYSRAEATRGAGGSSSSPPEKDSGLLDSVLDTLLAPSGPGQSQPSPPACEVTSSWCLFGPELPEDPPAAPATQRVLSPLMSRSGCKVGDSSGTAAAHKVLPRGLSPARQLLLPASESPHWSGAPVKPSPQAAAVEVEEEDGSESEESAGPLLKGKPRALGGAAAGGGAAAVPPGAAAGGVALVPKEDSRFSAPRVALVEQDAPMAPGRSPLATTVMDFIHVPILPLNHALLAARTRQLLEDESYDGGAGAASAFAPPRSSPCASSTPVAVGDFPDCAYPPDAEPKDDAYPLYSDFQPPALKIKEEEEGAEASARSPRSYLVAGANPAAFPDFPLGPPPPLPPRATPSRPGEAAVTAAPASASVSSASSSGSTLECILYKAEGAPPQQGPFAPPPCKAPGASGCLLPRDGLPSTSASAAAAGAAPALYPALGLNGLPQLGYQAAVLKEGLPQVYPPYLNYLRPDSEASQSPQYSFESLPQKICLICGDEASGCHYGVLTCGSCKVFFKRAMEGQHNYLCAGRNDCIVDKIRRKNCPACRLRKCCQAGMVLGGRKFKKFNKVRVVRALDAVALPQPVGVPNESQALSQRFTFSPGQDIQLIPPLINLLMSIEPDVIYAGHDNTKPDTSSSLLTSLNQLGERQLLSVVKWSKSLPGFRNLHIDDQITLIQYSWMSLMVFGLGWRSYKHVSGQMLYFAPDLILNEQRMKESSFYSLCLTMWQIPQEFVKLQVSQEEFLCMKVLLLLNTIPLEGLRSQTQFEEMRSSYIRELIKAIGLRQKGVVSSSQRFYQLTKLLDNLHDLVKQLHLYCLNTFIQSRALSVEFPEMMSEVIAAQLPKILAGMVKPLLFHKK
Sequence of Nuclear receptor subfamily 1 group I member 2 (Homo sapiens) (O75469 whole entry, looked up): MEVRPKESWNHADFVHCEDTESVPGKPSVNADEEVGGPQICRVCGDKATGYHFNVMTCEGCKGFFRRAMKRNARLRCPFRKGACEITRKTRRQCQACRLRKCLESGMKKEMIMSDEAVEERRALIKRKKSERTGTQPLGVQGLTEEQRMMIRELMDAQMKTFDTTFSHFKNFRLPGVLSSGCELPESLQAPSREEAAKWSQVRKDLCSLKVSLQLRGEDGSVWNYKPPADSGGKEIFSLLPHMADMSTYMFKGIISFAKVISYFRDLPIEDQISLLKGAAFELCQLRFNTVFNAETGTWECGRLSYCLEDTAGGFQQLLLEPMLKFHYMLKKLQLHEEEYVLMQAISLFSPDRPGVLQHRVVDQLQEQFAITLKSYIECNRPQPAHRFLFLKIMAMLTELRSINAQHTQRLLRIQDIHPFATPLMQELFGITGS

Consider `C[N+](C)=CCl`, for which the Potency result in test [1], in test [2], in [3], in test [4], in [5] and in [9] was “inactive” throughout. Further, the Potency result in [10], in [11], in test [12], in [13] and in test [14] was “inactive” throughout. In addition, the compound was called inactive in test [6], in [7] and in test [8].
On to `CCCSP(=O)(OCC)Oc1ccc(Br)cc1Cl` (centres undefined), for which the Potency result in test [1], in test [2], in test [5], in test [9], in test [10] and in [11] was “inactive” throughout. Besides, the Potency result in test [12] is “inactive”. Further, the Potency in test [3] was 11.8 µM (active); in test [13], 29.7 µM (active); in test [14] it was 6.88 µM (active). Further, the outcome in test [15], in [6], in test [7] and in test [8] was inactive.
For `CNCC(=O)c1ccc(O)c(O)c1`, the Potency result in test [1], in [2], in [16], in test [4], in test [5] and in test [9] was “inactive” each time. Further, the Potency entry in [10], in test [11], in [12], in test [17] and in test [14] was “inactive” in each case. In addition, the compound was called inactive in test [15], in test [6], in test [7] and in [8].
In the case of `CC1(C)CON(Cc2ccccc2Cl)C1=O`, the Potency entry in test [1], in test [2], in test [16], in test [4], in test [5] and in test [9] was “inactive” in each case. The Potency result in test [10], in [11], in test [12], in test [17] and in [14] was “inactive” throughout. The result in test [15], in [6], in [7] and in [8] was inactive. Also, the Potency in [13] is 68.6 µM (active).
Turning to `CCCCP(CCCC)CCCC`, the Potency result in test [1], in [2], in test [16], in test [4], in [5] and in [9] was “inactive” throughout. For the same compound, the Potency entry in test [10], in [11], in [12], in test [13] and in test [14] was “inactive” throughout. Moreover, the call in test [15], in test [6], in test [7] and in test [8] was inactive.
Consider `N#Cc1c(Cl)cccc1Cl`, for which the Potency result in [1], in test [2], in [16], in test [4], in test [5] and in test [9] was “inactive” throughout. The Potency entry in [10], in [11], in [12], in test [13] and in [14] was “inactive” each time. Moreover, the call in test [6], in test [7] and in test [8] was inactive.
As for `CCCCOC(=O)[C@@H](C)Oc1ccc(Oc2ccc(C#N)cc2F)cc1`, the Potency result in [1], in test [2], in [16], in test [4], in [5] and in test [9] was “inactive” in each case. Also, the Potency entry in test [10], in test [11], in test [17], in test [13] and in test [14] was “inactive” in each case. Moreover, the call in test [15], in test [7] and in [8] was inactive.
For `CCc1cc2c(s1)-n1c(C)nnc1CN=C2c1ccccc1Cl`, the Potency entry in test [1], in [2], in test [16], in test [4], in test [5] and in [9] was “inactive” each time. Also, the Potency entry in test [10], in [11] and in [14] was “inactive” each time. For the same compound, the compound was called inactive in [15], in test [6] and in [7].
With `O=C(Nc1ccccc1)c1ccccc1I`, the Potency result in [1], in [2], in [16], in test [4], in [5] and in [9] was “inactive” each time. The Potency entry in test [10], in test [12], in test [17] and in test [14] was “inactive” in each case. In addition, the call in [15], in [6], in test [7] and in [8] was inactive. For the same compound, in [13], the Potency is 68.6 µM (active).
